Eight compounds from PubChem BioAssay (NCI) can be followed below.

The panel holds about 83,000 compounds, 20% with a hit somewhere; the sample as a whole holds those more often.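 Note: values are percent growth. 100 is the growth of untreated cells, values between 100 and 0 indicate rising inhibition; between -100 and 0 indicates cell death.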 Values without a mark were called inactive. Active and inactive are the calls of the source. How the source made its calls: active means growth percent below 10; inactive means the rest.

Holding throughout (experiment): NCI-60 one-dose screen, 48 h (100 = growth as untreated, 0 = no growth, -100 = all killed)
One assay concerns HCT-15 colon. The conditions noted are these: 10 µM unless noted.
Another assay deals with HT29 colon. The conditions noted are these: 10 µM unless noted.
Another assay deals with SNB-75 CNS. The conditions noted are these: 10 µM unless noted.
A further assay concerns SNB-19 CNS. The conditions noted are these: 10 µM unless noted.
In a further assay the test system is U251 CNS. The settings on record: 10 µM unless noted.
In another assay the test system is PC-3 prostate. The settings on record: 10 µM unless noted.
The subject of another assay is SK-MEL-5 melanoma. The settings on record: 10 µM unless noted.
Another assay deals with UACC-62 melanoma. The conditions noted are these: 10 µM unless noted.
In another assay the test system is LOX IMVI melanoma. The settings on record: 10 µM unless noted.
In another assay the test system is SK-MEL-28 melanoma. The conditions noted are these: 10 µM unless noted.
A further assay has as its system SK-MEL-2 melanoma. The settings on record: 10 µM.
Another assay concerns EKVX NSCLC. The conditions noted are these: 10 µM unless noted.
The subject of another assay is SN12C renal. The conditions noted are these: 10 µM unless noted.
The next assay concerns UO-31 renal. The settings on record: 10 µM unless noted.
The next assay concerns TK-10 renal. The conditions noted are these: 10 µM unless noted.
The next assay deals with ACHN renal. The conditions noted are these: 10 µM unless noted.
The next assay has as its system A498 renal. The settings on record: 10 µM unless noted.
Another assay has as its system CCRF-CEM leukemia. The settings on record: 10 µM unless noted.
The subject of the next assay is MOLT-4 leukemia. The settings on record: 10 µM unless noted.

As for `C=CC[n+]1c(/C=C/C=C2\N(C)c3ccccc3C2(C)C)sc2ccc(OC)cc21`, the growth was 12.8% in the assay on HCT-15 colon; 9.18% (active) in the assay with HT29 colon; 20% with SNB-75 CNS; 28.2% in the assay on SNB-19 CNS; 15.9% with U251 CNS; 17.6% with PC-3 prostate. Also, the growth in the assay on SK-MEL-5 melanoma is -90.7% (active); with UACC-62 melanoma, 19.5%; in the assay with LOX IMVI melanoma it was 15.9%; in the assay with SK-MEL-28 melanoma it was 37.5%; in the assay with SK-MEL-2 melanoma, -13.4% (active); in the assay with EKVX NSCLC, 10.9%. In addition, the growth was 11.7% in the assay on SN12C renal; 13.7% in the assay with UO-31 renal; 32.8% with TK-10 renal; 10.8% with ACHN renal; 17.7% in the assay with A498 renal; 21.5% in the assay on CCRF-CEM leukemia. Besides, in the assay on MOLT-4 leukemia, the growth was 10.2%.

For the compound `CC[n+]1c(/C=C/C=C2\N(C)c3ccccc3C2(C)C)sc2ccccc21`, the growth is 6.66% (active) in the assay on HCT-15 colon; 6.94% (active) with HT29 colon; 28.8% in the assay on SNB-75 CNS; 31.9% in the assay with SNB-19 CNS; 10.8% in the assay with U251 CNS; 17.4% in the assay with PC-3 prostate. Moreover, the growth in the assay with SK-MEL-5 melanoma is -89.7% (active); in the assay on UACC-62 melanoma, 12.4%; in the assay with LOX IMVI melanoma, 2.76% (active); in the assay with SK-MEL-28 melanoma, 37.1%; in the assay with SK-MEL-2 melanoma, -16.2% (active); with EKVX NSCLC, 10.9%. Also, the growth in the assay with SN12C renal is 5.6% (active); with UO-31 renal, 12.6%; in the assay with TK-10 renal it was 21.5%; in the assay with ACHN renal it was 7.97% (active); with A498 renal, 12.3%; in the assay with CCRF-CEM leukemia, 3.17% (active). Besides, in the assay on MOLT-4 leukemia, the growth was -19.1% (active).

For `C=CC[n+]1c(/C=C2\Sc3ccccc3N2C)sc(-c2ccccc2)c1-c1ccccc1`, the growth with HCT-15 colon is 26.2%; with HT29 colon, 6.28% (active); in the assay with SNB-75 CNS, 12%; in the assay on SNB-19 CNS, 26.8%; in the assay on U251 CNS it was 15.1%; with PC-3 prostate, 17.9%. In addition, the growth in the assay on SK-MEL-5 melanoma is -97.8% (active); with UACC-62 melanoma it was 13.8%; in the assay with LOX IMVI melanoma, 10.9%; in the assay with SK-MEL-28 melanoma it was 33.5%; with SK-MEL-2 melanoma it was -15.5% (active); with EKVX NSCLC, 16.5%. Further, the growth was 8.01% (active) in the assay with SN12C renal; 6.58% (active) in the assay on UO-31 renal; -6.28% (active) in the assay on TK-10 renal; 8.86% (active) with ACHN renal; 7.29% (active) in the assay on A498 renal; 23.2% with CCRF-CEM leukemia. Moreover, the growth in the assay with MOLT-4 leukemia was -4.71% (active).

Consider `Cc1cc(N(CCNc2ccnc3cc(Cl)ccc23)Cc2ccc3c(c2)OCO3)nc(N2CCN(C)CC2)n1`, for which the growth was 0.627% (active) in the assay with HCT-15 colon; 0.16% (active) in the assay with HT29 colon; 32.4% in the assay on SNB-75 CNS; 29.4% in the assay with SNB-19 CNS; -22.1% (active) in the assay on U251 CNS; 48.2% in the assay on PC-3 prostate. Moreover, the growth in the assay on SK-MEL-5 melanoma was -96.1% (active); with UACC-62 melanoma, 33.7%; with LOX IMVI melanoma, -71.8% (active); with SK-MEL-28 melanoma, -65.7% (active); in the assay on SK-MEL-2 melanoma, -57.5% (active); in the assay with EKVX NSCLC, 73.4%. The growth with SN12C renal is 60.7%; with UO-31 renal, 2.58% (active); with TK-10 renal, -24.9% (active); in the assay with ACHN renal, -20.6% (active); in the assay with A498 renal, 42.6%; in the assay on CCRF-CEM leukemia, -11.8% (active). Moreover, the growth in the assay on MOLT-4 leukemia is 0.0794% (active).

With `O=C(Nc1ccc(C2=NCCCN2)cc1)c1ccc(C(=O)Nc2ccc(C3=NCCCN3)cc2)nc1`, the growth in the assay on HCT-15 colon was 108%; with HT29 colon it was 109%; with SNB-75 CNS, 87%; in the assay on SNB-19 CNS it was 96.8%; in the assay on U251 CNS, 105%; in the assay on PC-3 prostate, 106%. Besides, the growth is 99.3% with SK-MEL-5 melanoma; 99.5% in the assay on UACC-62 melanoma; 105% in the assay on LOX IMVI melanoma; 120% in the assay with SK-MEL-28 melanoma; 109% with SK-MEL-2 melanoma; 96% in the assay with EKVX NSCLC. The growth in the assay on SN12C renal is 99.8%; with UO-31 renal it was 82.6%; in the assay on TK-10 renal it was 122%; with ACHN renal, 107%; with A498 renal it was 127%; with CCRF-CEM leukemia, 107%. Moreover, the growth in the assay with MOLT-4 leukemia was 85.8%.

As for `CCN1/C(=C/C=C/c2n(-c3ccccc3)c3ccc(-c4nc5ccccc5s4)cc3[n+]2CC)N(c2ccccc2)c2ccc(-c3nc4ccccc4s3)cc21`, the growth in the assay with HCT-15 colon was 14.9%; in the assay with HT29 colon it was 10.8%; in the assay on SNB-75 CNS it was 18.6%; in the assay on SNB-19 CNS it was 24.7%; in the assay with U251 CNS, 4.79% (active); with PC-3 prostate it was 16.2%. The growth in the assay on SK-MEL-5 melanoma was -59.2% (active); in the assay with UACC-62 melanoma it was 30.5%; in the assay on LOX IMVI melanoma, 1.77% (active); in the assay on SK-MEL-28 melanoma, -8.49% (active); with SK-MEL-2 melanoma, -23.5% (active); in the assay with EKVX NSCLC it was 9.19% (active). The growth in the assay on SN12C renal was -2.95% (active); in the assay on UO-31 renal, -7.26% (active); in the assay with TK-10 renal, -2.12% (active); in the assay on ACHN renal, -3.27% (active); with A498 renal, -12.7% (active); in the assay on CCRF-CEM leukemia it was 24.5%. Also, the growth with MOLT-4 leukemia was 16.5%.

Take `CCN(CC)C(=O)C[N+](C)(C)CCOC(c1ccccc1)c1ccccc1`: the growth in the assay on HCT-15 colon was 101%; in the assay on HT29 colon, 105%; with SNB-75 CNS, 75.4%; in the assay on SNB-19 CNS, 106%; in the assay with U251 CNS, 110%; with PC-3 prostate, 100%. The growth in the assay on SK-MEL-5 melanoma is 103%; in the assay on UACC-62 melanoma, 106%; in the assay with LOX IMVI melanoma, 97.7%; in the assay on SK-MEL-28 melanoma it was 105%; in the assay with SK-MEL-2 melanoma it was 103%; in the assay with EKVX NSCLC, 100%. Further, the growth in the assay with SN12C renal is 106%; with UO-31 renal it was 93.4%; with TK-10 renal, 98.2%; in the assay on ACHN renal, 111%; in the assay with A498 renal, 114%; in the assay with CCRF-CEM leukemia it was 112%. The growth with MOLT-4 leukemia is 103%.

In the case of `CN(N)c1nc2sc3c(c2c(=O)[nH]1)CCCC3`, the growth in the assay on HCT-15 colon was 99.6%; with HT29 colon it was 90.4%; in the assay on SNB-75 CNS, 91.9%; in the assay on SNB-19 CNS, 105%; with U251 CNS, 92.1%; in the assay with PC-3 prostate, 94.9%. Besides, the growth is 106% in the assay on SK-MEL-5 melanoma; 110% with UACC-62 melanoma; 102% with LOX IMVI melanoma; 114% with SK-MEL-28 melanoma; 103% in the assay with SK-MEL-2 melanoma; 86.6% in the assay with EKVX NSCLC. Moreover, the growth in the assay on SN12C renal is 104%; in the assay with UO-31 renal, 72.9%; in the assay on TK-10 renal, 111%; with ACHN renal it was 107%; in the assay on A498 renal it was 101%; in the assay on CCRF-CEM leukemia, 98.9%. Moreover, the growth in the assay with MOLT-4 leukemia is 97.5%.
